Laboratory results published in PubChem BioAssay (EPA / NIEHS).
Several values for one entry are separate records, joined by “and”; a condition that tells them apart may be missing. Equal values may be shown once. Activity calls are given as the source filed them. How the source made its calls: active means hit-call score of the fitted dose curve at least 0.9, where 1 is the maximum; inactive means score below 0.9.

read-out: Matrix Metallopeptidase 9 (MMP9), MMP9 (gene 4318); test: BSK_KF3CT_MMP9: BioMAP Diversity Plus: KF3CT Assay for Matrix Metallopeptidase 9 (MMP9) Biomarker Activity (AID 2283074); settings: primary human keratinocytes with fibroblasts; actives raise or lower the signal
Method: BSK_KF3CT is a cell-based, multiplexed-readout assay that uses keratinocytes and foreskin fibroblasts, a human skin primary cell co-culture, with measurements taken at 24 hours after chemical dosing in a 96-well plate.BSK_KF3CT_MMP9 is an assay component measured in the BSK_KF3CT assay. It measures MMP-9 antibody related to regulation of gene expression using ELISA technology.Data from the assay component BSK_KF3CT_MMP9 was analyzed into 1 assay endpoint. This assay endpoint, BSK_KF3CT_MMP9, was analyzed with bidirectional fitting relative to DMSO as the negative control and baseline of activity. Using a type of binding reporter, gain or loss-of-signal activity can be used to understand changes in the signaling as they relate to the gene MMP9. Furthermore, this assay endpoint can be referred to as a primary readout, because this assay has produced multiple assay endpoints where this one serves a signaling function. To generalize the intended target to other relatable targets, this assay endpoint is annotated to the protease intended target family, where the subfamily is matrix metalloproteinase.
The levels of cell surface (or secreted, indicated by the prefix "s") biomarker endpoints were measured by ELISA. Overt cytotoxicity to cells in confluent adherent cultures (all systems other than the BT system) was assessed by measuring total protein levels using sulforhodamine B (SRB) staining in parallel cultures at the time of biomarker measurements, indicated as SRB endpoints. For proliferation assays for adherent cell types, individual cell types are cultured at sub-confluence and relative cell numbers quantified by SRB staining at time points optimized for each system (48 h: 3C and CASM3C systems; 72 h: BT and HDF3CGF systems; 96 h: SAg system). SRB was performed by staining cells with 0.1% SRB after fixation with 10% TCA and reading wells at 560 nm.Viability and proliferation of PBMC (T cells) was quantified by Alamar Blue reduction for the SAg and BT systems. For PBMC viability (referred to as PBMC Cytotoxicity within the assay endpoint names), cells were plated (75,000/well in a 96-well plate) and then chemical samples added for 1 h before addition of activators, SEB and TSST-1 (20 ng/mL final concentration each). Cells were incubated for 90 h. Then, Alamar Blue (20 uL/well) (Invitrogen, Cat DAL1100) was added for 6 h, and the plates were read with a fluorescence microplate reader at 546/580 nm (excitation/emission). For PBMC proliferation, cells were plated and activated as above but incubated for only 16 h prior to addition of Alamar Blue. Plates were read after 6 h.

SMILES | outcome | AC50
CCSC(=O)N(CC(C)C)CC(C)C | inactive | –
CCOC(=O)NCCOc1ccc(Oc2ccccc2)cc1 | – | 30.3 µM (active)
N#CSCSc1nc2ccccc2s1 | – | 10.6 µM (active) and 10.3 µM (active)
N[C@@H](Cc1cc(I)c(Oc2ccc(O)c(I)c2)c(I)c1)C(=O)O | inactive | –
CC(C)CCCCCCc1ccc(O)cc1 | – | 9.76 µM (active)
C[C@]12C[C@H](O)[C@H]3[C@@H](CCC4=CC(=O)CC[C@@]43C)[C@@H]1CC[C@@H]2C(=O)CO | inactive | –
COC(=O)c1ccc(CNS(C)(=O)=O)cc1S(=O)(=O)NC(=O)Nc1nc(OC)cc(OC)n1 | inactive | –
CC1(C)C(C=C(Cl)Cl)C1C(=O)OCc1cccc(Oc2ccccc2)c1 (stereo not given) | inactive | –
CC(=O)S[C@@H]1CC2=CC(=O)CC[C@]2(C)[C@H]2CC[C@@]3(C)[C@@H](CC[C@@]34CCC(=O)O4)[C@H]12 | inactive | –
C=CCOC(Cn1ccnc1)c1ccc(Cl)cc1Cl (stereo not given) | inactive | –
CCCOC(=O)c1ccc(C(=O)OCCC)nc1 | inactive | –
O=C(c1ccccc1)C1CCCCC1 | inactive | –
CCOC(=O)c1ccc(O)cc1 | inactive | –
c1ccc(Nc2ccccc2)cc1 | inactive | –
COc1c(Cl)ccc(Cl)c1C(=O)O | inactive | –
CN(C)C(=O)Nc1ccc(Cl)c(Cl)c1 | inactive | –
CCN(CC)C(=O)c1cccc(C)c1 | inactive | –
Oc1ccc(C(c2ccc(O)cc2)C(Cl)(Cl)Cl)cc1 | – | 24.6 µM (active)
O=C(Nc1ccc([N+](=O)[O-])cc1Cl)c1cc(Cl)ccc1O | – | 0.313 µM (active)
COC(=O)c1ccccc1S(=O)(=O)NC(=O)Nc1nc(OC(F)F)cc(OC(F)F)n1 | inactive | –

SMILES | outcome | AC50
CC(C)(c1ccc(O)cc1)c1ccc(O)cc1 | inactive | –
COC(=O)CSc1cc(N=c2sc(=O)n3n2CCCC3)c(F)cc1Cl | inactive | –
O=C(O)C1(C(=O)Nc2ccc(Cl)cc2Cl)CC1 | inactive | –
C#C[C@]1(O)CC[C@H]2[C@@H]3CCC4=CC(=O)CC[C@@H]4[C@H]3CC[C@@]21CC | inactive | –
Cc1nn(C)c(Oc2ccccc2)c1C=NOCc1ccc(C(=O)OC(C)(C)C)cc1 | – | 11.8 µM (active)
CCCCCOC(=O)COc1cc(N2C(=O)C3=C(CCCC3)C2=O)c(F)cc1Cl | – | 20 µM (active)
CCCCOC(=O)[C@@H](C)Oc1ccc(Oc2ccc(C(F)(F)F)cn2)cc1 | inactive | –
CCNc1nc(N)nc(Cl)n1 | inactive | –
CCOC(=O)C(C)Oc1ccc(Oc2cnc3cc(Cl)ccc3n2)cc1 (stereo not given) | inactive | –
S=C(S)NCCNC(=S)S.[Mn+2].[S-]C([S-])=NCCN=C([S-])[S-].[Zn+2] | inactive | –
COC(=O)c1ccccc1C(=O)O | inactive | –
CCCCOC(=O)C(C)Oc1ccc(Oc2ccc(C(F)(F)F)cn2)cc1 (stereo not given) | inactive | –
CC(=O)[C@H]1CC[C@H]2[C@@H]3CCC4=CC(=O)CC[C@]4(C)[C@H]3CC[C@]12C | inactive | –
CCOC(=O)C(C)Oc1ccc(Oc2nc3ccc(Cl)cc3o2)cc1 (stereo not given) | – | 9.61 µM (active)
CCCCCCC(C)OC(=O)COc1nc(F)c(Cl)c(N)c1Cl (stereo not given) | inactive | –
COC(=O)c1cccc(C)c1S(=O)(=O)NC(=O)Nc1nc(OCC(F)(F)F)nc(N(C)C)n1 | inactive | –
C[C@]12CC[C@@H]3c4ccc(O)cc4C[C@@H](CCCCCCCCCS(=O)CCCC(F)(F)C(F)(F)F)[C@H]3[C@@H]1CC[C@@H]2O (stereo not given in full) | inactive | –
COC(=O)c1c(Cl)nn(C)c1S(=O)(=O)NC(=O)Nc1nc(OC)cc(OC)n1 | inactive | –
O=C(c1ccc(O)cc1O)c1ccc(O)cc1O | inactive | –
c1ccc2[nH]c(-c3cscn3)nc2c1 | inactive | –
